TRPV1 agonist: HTS Assay for Compounds that Act as Agonists of the Vanilloid Receptor 1. activation, % at 8.33 µM. 0.19% of 320,000 active. TRPV1-expressing cells, Fluo-8 calcium influx, agonist mode. AID 540275, 2011; in the data active = activation above about 80%; inconclusive = between about 30% and that limit; also: 0% is about no effect
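Fluo-8 calcium influx in TRPV1-expressing cells, kinetic read (ex 480/em 520 nm). Compound added and read 3 min for agonist activity, followed by capsaicin at EC20 final and 2 min further read for enhancement.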
MBNL1-CUG inh: qHTS Assay for Inhibitors of MBNL1-poly(CUG) RNA binding; Muscleblind-like protein 1 (Homo sapiens), Q9NR56; TR-FRET MBNL1-His/biotin-(CUG)12 binding, 665/545 ratio; Potency, µM (top dose mostly 57.5 µM), without a hit: at the top dose activity change, negative = inhibition, usual class: inhibitors; 0.036% of 280,000 active; AID 2675, 2010; active = well fitted inhibition curve with a large enough effect in the signal ratio, with a control signal flat, not every such curve was filed as active; inconclusive = small, poorly fitted or top-dose-only effect, or effect the other way, or a change in a side signal; inactive = no such curve, though single readings can be large or run the other way; the % refers to the signal ratio; also: potency is read from the fitted curve at half-maximal effect; % is scaled to controls: 0 for no effect and ±100 for the full control effect
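TR-FRET between His-tagged MBNL1 and biotin-(CUG)12 RNA, detected with Tb anti-His antibody (0.055 ng/ul) and streptavidin-XL665 (5 nM), 60 min at room temperature. Compounds titrated 92 nM to 58 uM; 665/545 nm ratio normalized to buffer and complex controls.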
hERG WT inh: qHTS for Inhibitors of KCHN2 3.1: Wildtype qHTS | U2OS, BacMam KCNH2, thallium flux FluxOr; stronger effect = lower value | activity change, % at 1.84 µM | Voltage-gated inwardly rectifying potassium channel KCNH2 (Homo sapiens), Q12809 | 0.37% of 340,000 active | AID 720551, 2013;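 active = maximum activity change below -70%; inconclusive = maximum activity change between -70% and -50%; inactive = maximum activity change above -50%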; also: % is scaled to controls: 0 for no effect and ±100 for the full control effect
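U2OS cells transduced with wild-type KCNH2 virus are loaded with FluxOr dye for 45 min, and thallium flux is measured in kinetic reads before and after stimulation buffer. Rate constants are normalized to DMSO controls.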
TRPV1 potentiator: HTS Assay for Compounds that Act as Potentiators of the Vanilloid Receptor 1; TRPV1-expressing cells, Fluo-8 calcium influx, capsaicin EC20 potentiation; potentiation, % at 8.33 µM; 0.02% of 320,000 active; in the data active = potentiation above about 80%; inconclusive = between about 30% and that limit; also: 0% is about no effect
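Fluo-8 calcium influx in TRPV1-expressing cells, kinetic read (ex 480/em 520 nm). Compound added and read 3 min for agonist activity, followed by capsaicin at EC20 final and 2 min further read for enhancement.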
KCNH2 3.1 inh: qHTS for Inhibitors of KCHN2 3.1: Mutant qHTS; U2OS KCNH2 3.1, thallium flux FluxOr; stronger effect = lower value; Potassium voltage-gated channel subfamily H member 2, brain isoform KCNH2 3.1 (human); AID 720553, 2013; activity change, % (tested at about 1.8 µM); 0.95% of 340,000 active;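 active = maximum activity change below -70%; inconclusive = maximum activity change from -70% to -50%; inactive = maximum activity change above -50%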;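 also: thallium influx rate constant from kinetic fluorescence after stimulation buffer; % is scaled to controls: 0 for no effect and ±100 for the full control effect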
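U2OS cells transduced with KCNH2 3.1 mutant virus (1.77 x 10^8 /mL, 4 h), plated overnight at 37 C, loaded 45 min with FluxOr dye plus Red40 quencher. Thallium flux rate constant from kinetic reads after stimulation buffer, normalised to controls.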
* hit, by the source's call; ? = inconclusive; nt = not tested or not shown. Compounds with a hit are over-represented: about 1.3% of the library has one in this group of screens.

SMILES | TRPV1 agonist | MBNL1-CUG inh | hERG WT inh | TRPV1 potentiator | KCNH2 3.1 inh
C=CCNC(=S)N1CCN(C2CCCCC2)CC1 | 2 | -7% | 38 | 3 | 3
CC(OC(=O)CNC(=O)C12CC3CC(CC(C3)C1)C2)C(=O)Nc1ccc(S(N)(=O)=O)cc1 (configuration not stated) | 3 | -3% | 3 | 4 | -1
COc1ccccc1N1CCN(CCNC(=O)Nc2cccc(C)c2C)CC1 | 12 | 5% | -124* | 25 | -35
Oc1ccccc1/C=N/Nc1nccnc1Cl | ? | 17% | -1 | -13 | -3
O=C(Nc1ccc(N2CCN(C(=O)c3ccc(Cl)cc3)CC2)cc1)c1cccs1 | 7 | 3% | 24 | 8 | -74*
CCN1CCN(C(c2nnnn2Cc2ccc3c(c2)OCO3)C(C)C)CC1 (configuration not stated) | 1 | 4% | 4 | 8 | -2
CCOC(=O)Cc1csc(/N=C/c2c(O)n(-c3ccccc3C(F)(F)F)c(=O)c3ccccc23)n1 | 18 | 5% | -1 | -3 | 3
FC(F)Oc1ccc(NC(=S)NNc2ccnc3cc(Cl)ccc23)cc1 | 5 | 4% | ? | -8 | -81*
O=C(COC(=O)c1cc(Br)ccc1Cl)NC1CCCC1 | 23 | -2% | -16 | -11 | -10
COc1ccc(CN(C)CC(=O)Nc2ccc(SC(F)F)cc2)cc1OC | ? | -7% | -38 | -20 | -98*
CN(C(=O)COC(=O)c1cncc(Br)c1)C1CCS(=O)(=O)C1 (configuration not stated) | 2 | -3% | -3 | 14 | 0
COc1ccc(NC2CCCN(C(=O)CCOc3ccccc3)C2)cc1 (configuration not stated) | 82* | 8% | 4 | -19 | 12
Cc1ccc(N(CC(=O)NC(C)(C)C)C(=O)CNC(=O)c2cccs2)cc1C | 7 | 4% | 2 | -4 | -3
Cc1cc(C)cc(NC(=O)c2cc(S(=O)(=O)N3CCCC3)cn2C)c1 | -2 | -10% | 11 | 1 | -107*
CCc1cc[n+](C(C(=S)Nc2cccc(C)c2)=C([O-])c2ccc(C)c([N+](=O)[O-])c2)cc1 | nt | nt | 26 | nt | -19
CC1(C)Oc2ccc(NC(=O)C3COc4ccccc4O3)cc2O1 (configuration not stated) | 2 | 4% | -145* | 8 | -172*
O=C(Cc1cccs1)Nc1cccc(C(=O)Nc2ccco2)c1 | 7 | -9% | -11 | -2 | -70*
CSc1nnc(-c2cnccn2)n1C | -1 | -5% | -15 | 5 | -97*
Cc1ccc(CNC(=O)CC2(CC3=NS(=O)(=O)c4ccccc4N3)CCCC2)cc1 | ? | -5% | 8 | -8 | -85*
O=C1C(=O)N(CCc2c[nH]c3ccccc23)C(c2cccnc2)/C1=C(/O)c1ccccc1 (configuration not stated) | -2 | ? | nt | 4 | nt
COc1ccccc1NC(=O)C(C)OC(=O)CSCC(=O)Nc1ccc(C)cc1C (configuration not stated) | 0 | nt | -8 | -1 | -74*
COc1cc(OC)c(NC(=O)c2ccc3c(SCC(=O)O)c4c(nc3c2)CCCC4)cc1Cl | 2 | 15% | 4 | -2 | -104*
O=C1NCC(Nc2ccc(Br)cc2)C(=O)N1 (configuration not stated) | nt | nt | -11 | nt | 3
COc1cccc(CNC(=O)c2ccc(CS(=O)Cc3ccccc3Cl)o2)c1 (configuration not stated) | nt | nt | -7 | nt | -81*
Cc1c(Cl)cccc1NC(=S)NC1CCN(C(C)C)CC1 | 3 | -6% | 2 | 0 | 11
N#Cc1ccccc1S(=O)(=O)N1CCN(C(=O)C2CC(=O)N(c3ccc4c(c3)OCCO4)C2)CC1 (configuration not stated) | nt | nt | -10 | nt | -75*
O=[N+]([O-])c1ccc(C2=NN(c3ccccc3)C(c3ccco3)C2)cc1 (configuration not stated) | nt | 18% | ? | nt | ?

Screens (PubChem BioAssay)
